Data reported in PubChem BioAssay (NCATS).
Unmarked numbers belong to inactive results. Results filed as inconclusive are left out. Entries that show only a call come without a potency. Active and inactive are the calls of the source. The call rests on the fitted dose curve; in most records, active means well fitted curve in the direction sought with a large enough effect; inconclusive means small, poorly fitted or top-dose-only effect, or another doubt; inactive means no such curve, though single readings can be large; an effect the other way counts as inactive or inconclusive. Where a SMILES comes first, the peptide text is derived from it. Bridges are numbered along the chain shown (N, C = ends). [ ]: non-standard residue; d: D form. NMeY = CN[CH](Cc1ccc(O)cc1)C(=O)O

What was measured:
[1] = target: Glutathione peroxidase 1 (Homo sapiens) (UniProt P07203); experiment: Primary qHTS Assay for Inhibitors of Recombinant Selenoprotein Glutathione Peroxidase 1 (GPX1) (AID 1845191); further: nearly all actives have a fitted effect of over 65% in size; further: potency means the concentration at half of the fitted maximal effect
Glutathione peroxidase 1 (Homo sapiens), sequence (P07203 whole entry, looked up): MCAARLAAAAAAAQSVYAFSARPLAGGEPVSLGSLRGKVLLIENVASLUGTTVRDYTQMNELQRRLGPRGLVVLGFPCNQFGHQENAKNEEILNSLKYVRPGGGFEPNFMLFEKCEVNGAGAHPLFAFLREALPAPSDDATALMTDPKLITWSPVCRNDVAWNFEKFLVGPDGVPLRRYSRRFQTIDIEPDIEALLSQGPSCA
Outline: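 NADPH consumption tracked by fluorescence at 340/450 nm between t=0 and t=15 min, room temperature. Final mix: 10 nM GPX1, 100 nM glutathione reductase, 1 mM GSH, 0.5 mM NADPH, 0.5 mM cumene hydroperoxide, 0.01% BSA; 30 min compound–enzyme preincubation.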

[2] = target: Phospholipid hydroperoxide glutathione peroxidase GPX4 (Homo sapiens) (UniProt P36969); experiment: Primary qHTS Assay for Inhibitors of Recombinant Selenoprotein Glutathione Peroxidase 4 (GPX4) (AID 1845192); further: nearly all actives have a fitted effect of over 65% in size; on activity change, negative = inhibition: series mostly up to about 50 µM
Phospholipid hydroperoxide glutathione peroxidase GPX4 (Homo sapiens), sequence (P36969 whole entry, looked up): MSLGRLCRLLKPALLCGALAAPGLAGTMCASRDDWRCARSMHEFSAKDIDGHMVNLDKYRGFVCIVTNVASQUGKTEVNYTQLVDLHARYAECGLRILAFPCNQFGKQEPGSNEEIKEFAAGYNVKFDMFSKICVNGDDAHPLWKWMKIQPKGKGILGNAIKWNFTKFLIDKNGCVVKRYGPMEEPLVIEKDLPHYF
Outline: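 NADPH consumption followed by fluorescence at 340/450 nm, t=0 and after 15 min at room temperature. Reaction started with cumene hydroperoxide (0.5 mM final) after 30 min compound–GPX4 preincubation; final 200 nM GPX4, 100 nM GR, 1 mM GSH, 0.5 mM NADPH.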

[3] = target: Luciferin 4-monooxygenase (Photinus pyralis) (UniProt P08659); experiment: Primary firefly luciferase (FLuc) qHTS assay for identification of artifact compounds. (AID 1845220); further: nearly all actives have a fitted effect of over 60% in size; on activity change, negative = inhibition: series mostly up to about 54 µM
Outline: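 Compounds sat 15 min at room temperature with 10 uM luciferin and 10 uM ATP (pH 7.6 Tris acetate). Firefly luciferase (10 nM final) was then added, and luminescence was read 5 min later. Data normalized to no-enzyme and DMSO controls were Hill-fitted.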

[4] = Primary fluorescence-based thiol-reactive (MSTI) qHTS assay for identification of artifact compounds. (AID 1845221); further: nearly all actives have a fitted effect of over 65% in size; further: potency means the concentration at half of the fitted maximal effect;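 on activity change, negative = thiol reactive: series mostly up to about 54 µM; thiol-reactive compounds lower the probe fluorescence signal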
Outline: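 In PBS pH 7.4 with 2% DMSO, each compound met 4 uM MSTI for one hour at ambient temperature, shielded from light, before fluorescence detection.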

[5] = system: Nanoluciferase (engineered Oplophorus gracilirostris luciferase); experiment: Primary Nanoluciferase (NLuc) qHTS assay for identification of artifact compounds. (AID 1845222); further: series mostly up to about 54 µM
Outline: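 Luminescence from secreted NLuc (filtered, 1:55-diluted S16 cell medium) read 5 min after Nano-Glo substrate; compounds preincubated 15 min, RT. Hill fits of inhibition normalized to DMSO and no-enzyme.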

[6] = Primary redox qHTS assay for identification of artifact compounds. (AID 1845223)
Outline: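 Redox-cycling detection via DTT (250 uM final) oxidation coupled to Amplex Red (25 uM)/HRP (250 mU/mL) in HBSS. 15 min preincubation plus 30 min after DTT, room temperature. Ex/Em 525/598 nm; 4-parameter Hill fit against DMSO and 10 uM DA3003.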

SMILES | Potency [1] | Potency [2] | Potency [3] | Potency [4] | Potency [5] | Potency [6] | activity change, negative = inhibition [3] | activity change, negative = thiol reactive [4] | activity, negative = inhibition [5] | redox activity (% of DA3003) [6]
NC(=O)[C@H](O[C@@H]1O[C@H](CO)[C@@H](O)[C@H](O)[C@H]1O)c1ccccc1 | inactive | inactive | inactive | 16.5 µM (active) | inactive | inactive | – | – | – | –
CC1CCC2C(C(=O)O)=COC(O[C@@H]3O[C@H](CO)[C@@H](O)[C@H](O)[C@H]3O)C12 (stereo partly specified) | inactive | inactive | inactive | 5.85 µM (active) | inactive | inactive | – | – | – | –
CC1(C)CC[C@]2(C(=O)O)[C@H](O)C[C@]3(C)C(=CCC4[C@@]5(C)CC[C@H](O[C@@H]6O[C@H](CO[C@@H]7OC[C@H](O)[C@H](O)[C@H]7O[C@@H]7OC[C@@H](O)[C@H](O)[C@H]7O)[C@@H](O)[C@H](O)[C@H]6O[C@@H]6O[C@H](CO)[C@@H](O)[C@H](O)[C@H]6O)C(C)(C)C5CC[C@]43C)[C@@H]2C1 (stereo partly specified) | inactive | inactive | – | – | – | – | 0.747% [at 11.6 µM] | 242% [at 11.5 µM] | 3.21% [at 11.6 µM] | 15.6% [at 11.5 µM]
C=C1CC2C(C)(CCC(=O)O)C(C(C)(C)O)CCC2(C)C2C(=O)OC(C)(C(=O)OC)C(=O)C12C (stereo unspecified) | inactive | inactive | inactive | inactive | inactive | inactive | – | – | – | –
O=C(CCc1nnc2n(Cc3ccc(Cl)cc3)c(=O)c3ccccc3n12)NCCC1=CCCCC1 | inactive | inactive | inactive | inactive | inactive | inactive | – | – | – | –
CCC(C)C1NC(=O)C2CCCN2C(=O)C(NC(C)=O)C(C)OC(=O)C(Cc2ccc(OC)cc2)N(C)C(=O)C2CCCN2C(=O)C(C(C)C)NC1=O (stereo unspecified) (Ac-TPIVP[NMeY](Me); ester 1-C; configuration not given here) | inactive | inactive | inactive | inactive | inactive | inactive | – | – | – | –
CC1CC(O)C2(OC1=O)OC1C(O)C3C4CCC5CC(OC6OC(CO)C(O)C(O)C6OC6OC(C)C(O)C(O)C6O)CCC5(C)C4CCC3(C)C1C2C (stereo unspecified) | inactive | inactive | inactive | inactive | inactive | inactive | – | – | – | –
C[C@H](Oc1ccc(S(C)(=O)=O)cc1C(=O)N1CCN(c2ncc(C(F)(F)F)cc2F)CC1)C(F)(F)F | inactive | inactive | inactive | inactive | inactive | inactive | – | – | – | –
OCc1ccc(O[C@@H]2O[C@H](CO)[C@@H](O)[C@H](O)[C@H]2O)cc1 | inactive | inactive | inactive | inactive | inactive | inactive | – | – | – | –
Cc1cccc(S(=O)(=O)N2CCC[C@@H]2CCN2CCC(C)CC2)c1 | inactive | inactive | inactive | inactive | inactive | inactive | – | – | – | –
C=C(C)C1CCC(C)C12CC(O)C1(C)OC1C2OC(=O)C(N)CCC(=O)O (stereo unspecified) | inactive | inactive | inactive | inactive | inactive | inactive | – | – | – | –
C[C@]12C[C@@H](O)[C@@H]3C[C@@]1(O[C@@H]1O[C@H](CO)[C@@H](O)[C@H](O)[C@H]1O)[C@]3(COC(=O)c1ccccc1)C(=O)O2 | inactive | inactive | inactive | 13 µM (active) | inactive | inactive | – | – | – | –
C=C(C(=O)OC)C1C(O)CC2(C)C(O)CCC(=O)C2C1O (stereo unspecified) | inactive | inactive | inactive | inactive | inactive | inactive | – | – | – | –
CC(=O)C12OC(C)(C)OC1CC1C3CCC4=CC(=O)C=CC4(C)C3(F)C(O)CC12C (stereo unspecified) | inactive | inactive | inactive | inactive | inactive | inactive | – | – | – | –
CC1=CC(=O)CC(C)(CO)C1(O)/C=C/C(C)O[C@@H]1O[C@H](CO)[C@@H](O)[C@H](O)[C@H]1O (stereo partly specified) | inactive | inactive | inactive | 10.3 µM (active) | inactive | inactive | – | – | – | –
CC1(C)CC2C(C1)C(C)(O)C13CC1(COC3=O)C2O (stereo unspecified) | inactive | inactive | inactive | inactive | inactive | inactive | – | – | – | –
CC(C)(C)Nc1nc2cc(Cl)c(Cl)cc2nc1S(C)(=O)=O | inactive | inactive | inactive | inactive | inactive | inactive | – | – | – | –
CC1=CC(=O)[C@]2(O[C@@H]3O[C@@H](C)[C@H](O)[C@@H](O)[C@H]3OC(=O)/C=C/c3ccccc3)C=CO[C@@H](O[C@@H]3O[C@H](CO)[C@@H](O)[C@H](O)[C@H]3O)[C@H]12 | inactive | inactive | inactive | 2.51 µM (active) | inactive | inactive | – | – | – | –
C=C1[C@H](OC(C)=O)[C@H]2[C@@H](OC(C)=O)[C@](C)(OC(C)=O)C[C@]2(OC(C)=O)C(=O)[C@H](C)/C=C/C(C)(C)C(=O)[C@H](OC(=O)C(C)CC)[C@H]1OC(C)=O (stereo partly specified) | inactive | inactive | inactive | inactive | inactive | inactive | – | – | – | –
Cc1nc2sc(C(=O)NCc3ccncc3)c(N)c2c(C)c1Cl | 12.8 µM (active) | inactive | inactive | inactive | inactive | inactive | – | – | – | –
O=C(O)c1ccccc1NC(=O)N1CCC(c2ccccc2C(F)(F)F)CC1 | inactive | inactive | inactive | inactive | inactive | inactive | – | – | – | –
